TNF necrop inh – inhibitors of TNF-alpha induced necroptosis in Jurkat FADD-/- cells. Jurkat FADD-/- TNF necroptosis rescue, ATP luminescence, 24 h; 0 = TNF only, 100 = no-TNF cells. activation (protection from cell death), % at 10 µM. 0.068% of 220,000 active;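 active = activation, meaning protection from cell death, of at least 50% relative to plate controls; inactive = activation below 50%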;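 note: necroptosis triggered by 40 ng/mL TNF-alpha added together with compound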
HMGR II inh – inhibitors of class II HMG-CoA reductase from Enterococcus faecalis. purified E. faecalis HMGR, NADPH absorbance 340 nm kinetic. inhibition, % at 10 µM. 0.41% of 190,000 active;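 active = inhibition above a set limit, the median over all tested compounds plus 3 SD, cut at about 9.5% in these data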;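 note: enzyme runs in reverse so mevalonate oxidation gives rising NADPH absorbance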
L929 necroptosis – blocks zVAD induced death of L929 cells; L929 zVAD necroptosis rescue, ATP luminescence, 24 h; with zVAD 60 µM; viability rescue, % at 10 µM; 0.38% of 220,000 active;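 active = activation, scaled between plate controls, above about 75%, limit read from the data; inactive = activation under that limit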
Calpain2 inh – inhibitors of pig calpain II; 0.37% of 220,000 active; purified calpain II, fluorogenic peptide substrate, 30 min; inhibition, % at 16 µM; AID 1236;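 active = inhibition above about 50%, limit read from the data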
14-3-3 Bad PPI – disrupts binding of bovine 14-3-3 zeta to phospho-Bad peptide; inhibition, % at 21.7 µM; 0.71% of 220,000 active; TR-FRET 14-3-3zeta/Dy647-pBad peptide displacement, 1 h; AID 781; P63103;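 active = inhibition above about 70%, limit read from the data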
Target sequence (P63103 whole entry, looked up): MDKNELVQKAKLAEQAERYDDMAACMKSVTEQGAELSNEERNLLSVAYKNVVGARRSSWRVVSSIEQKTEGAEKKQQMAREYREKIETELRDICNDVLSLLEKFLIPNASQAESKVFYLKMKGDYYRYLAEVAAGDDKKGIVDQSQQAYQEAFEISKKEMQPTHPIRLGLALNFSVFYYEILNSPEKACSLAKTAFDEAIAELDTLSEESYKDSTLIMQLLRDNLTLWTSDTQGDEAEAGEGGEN
ROMK primary – human ROMK K+ channel modulation, primary screen; AID 1918; B-score at 10 µM; Tet-inducible ROMK, thallium flux fluorescence; actives lie on both sides; 2% of 130,000 active;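 active = signal ratio slope over the read window, or its plate-corrected B-score, at least 3 SD from the plate mean, either direction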;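 note: B-score of the F/F0 ratio slope over 7 to 12 s after thallium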
Target sequence (P48048 whole entry, looked up): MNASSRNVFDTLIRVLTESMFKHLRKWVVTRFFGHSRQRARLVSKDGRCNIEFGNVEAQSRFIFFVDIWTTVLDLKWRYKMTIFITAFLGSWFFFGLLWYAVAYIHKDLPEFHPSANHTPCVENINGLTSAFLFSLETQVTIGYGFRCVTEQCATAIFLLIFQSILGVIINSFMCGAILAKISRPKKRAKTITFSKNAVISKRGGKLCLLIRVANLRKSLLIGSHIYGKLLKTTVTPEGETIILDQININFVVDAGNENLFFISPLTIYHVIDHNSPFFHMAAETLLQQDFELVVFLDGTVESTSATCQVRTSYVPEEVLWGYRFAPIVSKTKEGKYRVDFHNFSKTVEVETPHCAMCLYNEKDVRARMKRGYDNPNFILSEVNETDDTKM
Large screens that a line does not name were inactive; [ ] = remark or other dose. A selection: hits, their analogues and other compounds. The true share with any hit is near 3%.

CC1(C)CC(C(CC(=O)N2CCCC2)Cc2ccccc2)CCO1 (centres undefined)	none (no result: HMGR II inh, ROMK primary)
Cc1cc(=O)c2ccc3ccccc3c2[nH]1	none
O=[N+]([O-])c1ccc(N=Cc2ccc(Br)c([N+](=O)[O-])c2)cc1	none
COc1ccccc1C1C=C(c2ccc(Cl)cc2)Nc2nc(N3C(=O)CCC3=O)nn21 (centres undefined)	ROMK primary -6
CCCCCC(=O)O[C@]1(C(C)=O)CC[C@H]2[C@@H]3CCC4=CC(=O)CC[C@]4(C)[C@H]3CC[C@@]21C	none (no result: ROMK primary)
CCCCC(=O)N(c1ccc(C)c(C)c1)C1C=CS(=O)(=O)C1 (centres undefined)	14-3-3 Bad PPI 93
COc1cc(OC)cc(C(=O)NC(C(=O)O)C23CC4CC(CC(C4)C2)C3)c1 (centres undefined)	HMGR II inh 14
COCCCNCC(=O)c1c(N)n(Cc2ccccc2)c(=O)n(C)c1=O	14-3-3 Bad PPI 75 (no result: ROMK primary)
O=C(N/N=C/c1cc([N+](=O)[O-])ccc1O)C12CC3CC(CC(C3)C1)C2	HMGR II inh 13
COc1cc(/C=C(/C#N)c2nc(-c3cc4ccccc4oc3=O)cs2)cc([N+](=O)[O-])c1O	14-3-3 Bad PPI 97 (no result: HMGR II inh)
NS(=O)(=O)c1cccc(NC(=O)COC(=O)CC2CC3CCC2C3)c1 (centres undefined)	none
CC1CCCC(C(=O)OCc2ccccc2)N1 (centres undefined)	none (no result: ROMK primary)
CCn1c(CNc2ccc(Cl)cc2)nnc1SCC(=O)OC1CCCCC1	ROMK primary -4.2
CCCCN=c1scc(-c2ccc3c(c2)NC(=O)CO3)n1N=C1CCCC1	none
COc1cc(-c2nnc(SCC(=O)NC3CCS(=O)(=O)C3)o2)cc(OC)c1OC (centres undefined)	none
CCOC(=O)C1=NNC2(c3ccc(C)cc3)C(=O)N(c3ccc(Cl)cc3)C(=O)C12 (centres undefined)	none
CC(C)C(NS(=O)(=O)c1cccc2nsnc12)C(=O)Nc1nc2ccc(Cl)cc2s1 (centres undefined)	none (no result: ROMK primary)
CC1CCCCC1NCC(=O)Nc1ccccc1-c1ccccc1 (centres undefined)	14-3-3 Bad PPI 71 (no result: ROMK primary)
Cn1c(-c2ccc3c(c2)OCO3)cnc1NCc1ccccc1	none (no result: ROMK primary)
CCc1nnc(NC(=O)[C@@H](NC(=O)c2cc(OC)cc(OC)c2)C(C)C)s1	none
COc1ccc(NS(=O)(=O)c2ccc3c(c2)CCO3)cc1	14-3-3 Bad PPI 74 (no result: HMGR II inh)
O=[N+]([O-])c1ccc(O)c(/C=N/NC(=S)Nc2ccc(Cl)cc2Cl)c1	ROMK primary 2.9 (no result: HMGR II inh)
Cc1ccc(/C=C/C(=O)NCC2COc3ccccc3O2)o1 (centres undefined)	none
Nc1cc(Cl)ccc1Oc1ccc(Cl)cc1	14-3-3 Bad PPI 80 (no result: ROMK primary)
CC(=O)Nc1sc2c(c1C(N)=O)CCC2	ROMK primary 2.5
CC(/C=N\NC(=O)Cn1c(C)nc2ccccc21)=C\c1ccccc1	none (no result: ROMK primary)
CNS(=O)(=O)c1ccc2nc(NC(=O)c3ccc(N4C(=O)CCC4=O)cc3)sc2c1	HMGR II inh 10
O=C(Nc1ccc(O)c2c(=O)cc(-c3ccccc3Cl)oc12)c1cccs1	none (no result: HMGR II inh, ROMK primary)
CSc1[nH]c(=O)c(C(=O)O)cc1C#N	14-3-3 Bad PPI 71 (no result: ROMK primary)
CCn1c(C)cc(/C=C2/SC(=S)NC2=O)c1C	none (no result: ROMK primary)
Nc1nc(N2CCN(c3ccccc3)CC2)n[nH]1	14-3-3 Bad PPI 72
COc1ccc(/C=C(/C(=O)c2ccc(Cl)cc2Cl)n2cncn2)cc1	none
O=C1OCc2ccc(NS(=O)(=O)c3ccc(C(F)(F)F)cc3)cc21	none (no result: HMGR II inh)
O=C(N/N=C/c1cn(Cc2ccccc2)c2ccccc12)c1cccnc1	none (no result: ROMK primary)
COc1ccc(C(OC(=O)c2c(C)noc2C)C(=O)NC2CCCC2)cc1 (centres undefined)	14-3-3 Bad PPI 82
CCC(C)n1c(=S)[nH]c2c(sc3ccc([N+](=O)[O-])cc32)c1=O (centres undefined)	ROMK primary 5.3
CC[C@@H]1C=C(C)C[C@H](C)C[C@H](OC)[C@H]2O[C@@](O)(C(=O)C(=O)N3CCCC[C@H]3C(=O)O[C@H](/C(C)=C/[C@@H]3CC[C@@H](O)[C@H](OC)C3)[C@H](C)[C@@H](O)CC1=O)[C@H](C)C[C@@H]2OC	ROMK primary -3.6
O=C(CN1CCN(c2ccccc2)CC1)N1N=CCC1c1ccccc1 (centres undefined)	none (no result: ROMK primary)
CCOC(=O)c1ccc2ncc(C(=O)OCC)c(NCc3ccco3)c2c1	ROMK primary 3.3
O=C(Nc1nc(-c2cccs2)cs1)c1cc2ccccc2oc1=O	ROMK primary 1.6
COc1cc(CNCc2ccccn2)ccc1OCc1cccc(Cl)c1	14-3-3 Bad PPI 88 (no result: ROMK primary)
CCOC(=O)c1c(C)[nH]c(C(=O)C(C)Cl)c1C (centres undefined)	HMGR II inh 9.8
Cc1cc(C)c(S(=O)(=O)Nc2ccc3c(c2)CCC3)c(C)c1	Calpain2 inh 51
CSc1nc2ncc3c(n2n1)CC(C)(C)CC3=O	HMGR II inh 9.9
COc1cccc(/C=N\NC(=O)Cn2nnc3ccccc32)c1O	none
CCc1nnc(NS(=O)(=O)c2ccc(NC(=S)NC(=O)c3ccc(Br)cc3)cc2)s1	Calpain2 inh 70
O=C(c1cccc([N+](=O)[O-])c1)N1CCN(c2cccc(Cl)c2)CC1	none
CC(=O)N1CCN(Cc2nc3cc(NC(=O)NC4CCCCC4)ccc3n2C)CC1	none
CCCCSc1nnc2c(n1)OC(C(=O)c1ccccc1)Nc1ccccc1-2 (centres undefined)	Calpain2 inh 65
CCCCN(CCCC)C(=O)/C=C/c1cccc([N+](=O)[O-])c1	Calpain2 inh 62 (no result: ROMK primary)
CC(=O)c1sc(-c2ccccc2)cc1NS(=O)(=O)c1ccccc1	none (no result: HMGR II inh, ROMK primary)
CCN(c1cccc(C)c1)c1nc2ccsc2c(=O)s1	none
Cc1c(Br)cc(C(=O)O)c(C)c1C	none (no result: ROMK primary)
Cc1cccc(N2CC(O)(c3cccs3)[N+]3=C2CCCCC3)c1 (centres undefined)	14-3-3 Bad PPI 83
Cc1nn(C)c(Oc2ccccc2)c1CCNS(=O)(=O)c1ccc(Cl)cc1	none (no result: ROMK primary)
Cc1nc(SCC(=O)NC(C)c2ccccc2)c2oc3ccccc3c2n1 (centres undefined)	Calpain2 inh 57 (no result: ROMK primary)
O=S(N1CCc2ccccc21)C12CC3CC(CC(C3)C1)C2 (centres undefined)	Calpain2 inh 103
CC1(C)Oc2ccc3ccc(=O)oc3c2-c2cnoc21	none (no result: ROMK primary)
CCCCC(=O)Nc1ccc(C(=O)c2ccccc2)cc1	Calpain2 inh 53
CCOC(=O)C1CCN(c2nc(-c3ccccc3)nc3c2oc2ccccc23)CC1	14-3-3 Bad PPI 81
Fc1ccc(CNc2nc(-c3ccccc3)nc3ccccc23)cc1	Calpain2 inh 55
COc1ccc(OC)c(S(=O)(=O)Nc2cc(C(=O)O)ccc2N2CC3CC(C2)c2cccc(=O)n2C3)c1 (centres undefined)	none
Cc1cc(C)c(C)c(C(=O)CSc2nnc(-c3ccc4[nH]c(C)c(C)c4c3)o2)c1C	14-3-3 Bad PPI 73
Cc1cccc(NC(=S)NC23CN4CN(CN(C4)C2)C3)c1C	none (no result: ROMK primary)
O=C(O)c1cccc(N2C(=O)/C(=C/c3ccc(SCc4ccc(Cl)cc4)o3)SC2=S)c1	Calpain2 inh 69, 14-3-3 Bad PPI 85, ROMK primary -4.2
COc1ccccc1N1CCN(C(C)C(=O)N2CC(C)OC(C)C2)CC1 (centres undefined)	none
COc1ccc(/C=N/n2cnnc2)cc1Cn1nc(C)c([N+](=O)[O-])c1C	HMGR II inh 11

From PubChem BioAssay
